This is an account of results in publication PMC8384837, “Expanding the binding specificity for RNA recognition by a PUF domain”.

What all share (experiment): yeast three-hybrid, YBZ-1, SC-Leu-His + 0.5 mM 3-AT, 4 days
What all share (conditions): tags: N-Gal4 AD-HA kept; label: inside an RPR1-promoter hybrid RNA with tandem MS2 sites; ssRNA

Assay [1] concerns the target PUM1 PUF domain R7-RPI (Homo sapiens, UniProt Q14671 828-1176, S1079R;N1080P;E1083I). An outline of the steps:
(§1)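 Sequencing with Illumina followed PCR amplification of the repeat regions from transformants grown four days on SC-Leu (input) or SC-Leu-His + 0.5 mM 3-AT (selection). The transformants were strain YBZ-1 with a LexA–MS2 coat fusion and a HIS3 reporter, carrying Pumilio-1 PUF domain libraries and matching RNA elements. The interaction score is the log change in variant frequency from input to selection, computed in log2 with a pseudocount of 1 for absent variants.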

Assay [2] has as its target T1, PUM1 PUF domain R6-HWC (Homo sapiens, UniProt Q14671 828-1176, N1043H;Y1044W;Q1047C).
T1 sequence: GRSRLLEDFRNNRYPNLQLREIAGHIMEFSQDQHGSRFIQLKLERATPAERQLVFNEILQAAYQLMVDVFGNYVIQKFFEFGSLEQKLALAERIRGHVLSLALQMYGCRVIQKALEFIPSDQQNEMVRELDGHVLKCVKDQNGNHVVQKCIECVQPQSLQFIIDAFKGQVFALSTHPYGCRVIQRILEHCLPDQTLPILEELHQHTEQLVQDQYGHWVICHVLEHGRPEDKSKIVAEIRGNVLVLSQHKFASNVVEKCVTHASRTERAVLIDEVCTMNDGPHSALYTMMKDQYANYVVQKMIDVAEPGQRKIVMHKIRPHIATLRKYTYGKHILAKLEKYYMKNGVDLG
The method in brief: as §1

Assay [3] has as its target PUM1 PUF domain R8-KRY (Homo sapiens, UniProt Q14671 828-1176, N1122K;Y1123R;Q1126Y). An outline of the steps:
as §1

The target in assay [4] is PUM1 PUF domain R8-PRR (Homo sapiens, UniProt Q14671 828-1176, N1122P;Y1123R;Q1126R). The method in brief: as §1
In assay [5] the target is PUM1 PUF domain R4-TRT (Homo sapiens, UniProt Q14671 828-1176, N971T;H972R;Q975T). An outline of the steps:
as §1

In assay [6] the target is PUM1 PUF domain R5-CSR (Homo sapiens, UniProt Q14671 828-1176, R1008S;Q1011R). An outline of the steps:
as §1

In assay [7] the target is PUM1 PUF domain R5-RQW (Homo sapiens, UniProt Q14671 828-1176, C1007R;R1008Q;Q1011W). An outline of the steps:
as §1

Take “GGCUAGAACUAGUGGAUCCCCCGGCGCCCGGCGGCUCGAGCCCGGGUAAGUCUAAAUAGUCUGCAUGCCGCCGGGCGCCAUGCCUGCAGGUCGACUCUAGAAAACAUG”: the binding signal in assay [1] is 0.71 log2 enrichment (interaction score).
With “GGCUAGAACUAGUGGAUCCCCCGGCGCCCGGCGGCUCGAGCCCGGGUAAGUUUAAAUAGUCUGCAUGCCGCCGGGCGCCAUGCCUGCAGGUCGACUCUAGAAAACAUG”, the binding signal in assay [1] was 2.52 log2 enrichment (interaction score).
As for “GGCUAGAACUAGUGGAUCCCCCGGCGCCCGGCGGCUCGAGCCCGGGUAAGUGAAAAUAGUCUGCAUGCCGCCGGGCGCCAUGCCUGCAGGUCGACUCUAGAAAACAUG”, the binding signal in assay [2] is 6.25 log2 enrichment (interaction score).
Take “GGCUAGAACUAGUGGAUCCCCCGGCGCCCGGCGGCUCGAGCCCGGGUAAGCGUAAAUAGUCUGCAUGCCGCCGGGCGCCAUGCCUGCAGGUCGACUCUAGAAAACAUG”: the binding signal was 3.46 log2 enrichment (interaction score) in assay [3] and 4.08 log2 enrichment (interaction score) in assay [4].
Regarding “GGCUAGAACUAGUGGAUCCCCCGGCGCCCGGCGGCUCGAGCCCGGGUAAGUGUAAAUAGUCUGCAUGCCGCCGGGCGCCAUGCCUGCAGGUCGACUCUAGAAAACAUG”, the binding signal in assay [5] was 2.59 log2 enrichment (interaction score); in assay [6], 1.42 log2 enrichment (interaction score); in assay [4] it was 3.57 log2 enrichment (interaction score).
As for “GGCUAGAACUAGUGGAUCCCCCGGCGCCCGGCGGCUCGAGCCCGGGUAAGUGUCAAUAGUCUGCAUGCCGCCGGGCGCCAUGCCUGCAGGUCGACUCUAGAAAACAUG”, the values for the binding signal in assay [7] and in assay [6] were 1.8 log2 enrichment (interaction score) and 4.8 log2 enrichment (interaction score), respectively.
Take “GGCUAGAACUAGUGGAUCCCCCGGCGCCCGGCGGCUCGAGCCCGGGUAAGUGUUAAUAGUCUGCAUGCCGCCGGGCGCCAUGCCUGCAGGUCGACUCUAGAAAACAUG”: the binding signal in assay [7] was 2.23 log2 enrichment (interaction score).
